# In publication PMC11062922 (Nature Chemical Biology, 2023):
# Like-named read-outs stand apart in the source and are kept apart here.
# Tests used:
# Design in all cases: species or system human, MV4-11 + K-562 + COLO205 + SK-N-BE2 + OVCAR-8
# CDK17 = conditions: read-out: apparent Kd, n = 1
# CSNK1A1 = conditions: read-out: apparent Kd, n = 1
# CSNK1E = conditions: read-out: apparent Kd, n = 1
# HCK = conditions: read-out: apparent Kd; compound concentrations: 100 nM and 1000 nM (sheet 'Samples'), CATDS: 6.5481840851314196E-3; n = 1
# PHKG2 = conditions: read-out: apparent Kd, n = 1
# PRKAA2 = conditions: read-out: apparent Kd, n = 1
# PRKX = conditions: read-out: apparent Kd, n = 1
# RIOK2 = conditions: read-out: apparent Kd, n = 1
# ROCK2 = conditions: read-out: apparent Kd, n = 1
# STK3 = conditions: read-out: apparent Kd, n = 1
# TNIK = conditions: read-out: apparent Kd, n = 1
# ADCK1 = conditions: read-out: apparent Kd; compound concentrations:100 nM and 1000 nM (sheet 'Samples'); n = 1
# MAPK8 = conditions: read-out: apparent Kd; compound concentrations:100 nM and 1000 nM (sheet 'Samples'); n = 1
# YES1 = conditions: read-out: apparent Kd; compound concentrations:100 nM and 1000 nM (sheet 'Samples'); n = 1
# [1] = compound concentrations:100 nM and 1000 nM (sheet 'Samples')
smiles,measurement,setting,value
O=C(O)C(F)(F)F.O=C(O)C(F)(F)F.O=c1[nH]ccc2nc(N[C@@H]3CCCNC3)nc(Nc3ccc(S(=O)(=O)N4CCOCC4)cc3)c12.O=c1[nH]ccc2nc(N[C@@H]3CCCNC3)nc(Nc3ccc(S(=O)(=O)N4CCOCC4)cc3)c12 [GSK2177277A],potency estimated from few doses,"CDK17; compound concentrations: 100 nM and 1000 nM (sheet 'Samples'), CATDS: 6.5557639532583699E-3",1380 nM
same,potency estimated from few doses,"CSNK1A1; compound concentrations: 100 nM and 1000 nM (sheet 'Samples'), CATDS: 1.2484395279946501E-2",150 nM
same,potency estimated from few doses,"CSNK1E; compound concentrations: 100 nM and 1000 nM (sheet 'Samples'), CATDS: 1.0000373505011199E-2",274 nM
same,potency estimated from few doses,HCK,1390 nM
same,potency estimated from few doses,"PHKG2; compound concentrations: 100 nM and 1000 nM (sheet 'Samples'), CATDS: 8.6754793941291007E-3",430 nM
same,potency estimated from few doses,"PRKAA2; compound concentrations: 100 nM and 1000 nM (sheet 'Samples'), CATDS: 4.4200978243391198E-2",13.7 nM
same,potency estimated from few doses,"PRKX; compound concentrations: 100 nM and 1000 nM (sheet 'Samples'), CATDS: 7.1625839917235003E-3",897 nM
same,potency estimated from few doses,"RIOK2; compound concentrations: 100 nM and 1000 nM (sheet 'Samples'), CATDS: 6.0080792942577401E-3",2350 nM
same,potency estimated from few doses,"ROCK2; compound concentrations: 100 nM and 1000 nM (sheet 'Samples'), CATDS: 8.2952674328971108E-3",503 nM
same,potency estimated from few doses,"STK3; compound concentrations: 100 nM and 1000 nM (sheet 'Samples'), CATDS: 4.2815354509816599E-2",14.4 nM
same,potency estimated from few doses,"TNIK; compound concentrations: 100 nM and 1000 nM (sheet 'Samples'), CATDS: 6.517178775647E-3",1420 nM
CN(C)CC(O)COc1ccc(Nc2nccc(-c3cnn4nc(N5CCOCC5)ccc34)n2)cc1 (centres unmarked) [GW767488X],potency estimated from few doses,ADCK1,587 nM
same,potency estimated from few doses,CDK17; [1],200 nM
same,potency estimated from few doses,CSNK1A1; [1],1250 nM
same,potency estimated from few doses,MAPK8,127 nM
same,potency estimated from few doses,PHKG2; [1],2250 nM
same,potency estimated from few doses,RIOK2; [1],206 nM
same,potency estimated from few doses,ROCK2; [1],1440 nM
CNc1cc(-c2ccc3c(N)n[nH]c3c2)nc(N)n1 [GSK2224810A],potency estimated from few doses,CSNK1A1; [1],2450 nM
same,potency estimated from few doses,YES1,1160 nM
O=C(O)C(F)(F)F.O=c1[nH]ccc2nc(N[C@@H]3CCNC3)nc(Nc3cc(Cl)cc(Cl)c3)c12 [GSK2188764A],potency estimated from few doses,ADCK1,1680 nM
same,potency estimated from few doses,PHKG2; [1],786 nM
same,potency estimated from few doses,PRKAA2; [1],106 nM
same,potency estimated from few doses,STK3; [1],847 nM
same,potency estimated from few doses,TNIK; [1],1270 nM
Cl.Cl.NC[C@H](CC1CCCCC1)NC(=O)c1ccc(-c2ccnc3[nH]ccc23)s1.NC[C@H](CC1CCCCC1)NC(=O)c1ccc(-c2ccnc3[nH]ccc23)s1 [GSK1581428A],potency estimated from few doses,PRKX; [1],14.8 nM
same,potency estimated from few doses,ROCK2; [1],22.8 nM
Cl.Nc1nc(-c2ccc3c(c2)C(=Cc2cc(Br)c(O)c(Br)c2)C(=O)N3)cs1 [GW407323A],potency estimated from few doses,"CDK17; compound concentrations: 100 nM and 1000 nM (sheet 'Samples'), CATDS: 2.78233460707746E-2",2030 nM
same,potency estimated from few doses,"TNIK; compound concentrations: 100 nM and 1000 nM (sheet 'Samples'), CATDS: 0.10928508706444801",58.6 nM
NS(=O)(=O)c1ccc(N/C=C2\C(=O)Nc3ccc4ncsc4c32)cc1 [GW297361X],potency estimated from few doses,"CDK17; compound concentrations: 100 nM and 1000 nM (sheet 'Samples'), CATDS: 3.2920302363338198E-2",1410 nM
same,potency estimated from few doses,"STK3; compound concentrations: 100 nM and 1000 nM (sheet 'Samples'), CATDS: 4.8533419751013301E-2",558 nM
same,potency estimated from few doses,"TNIK; compound concentrations: 100 nM and 1000 nM (sheet 'Samples'), CATDS: 3.6664419763171099E-2",1050 nM
COc1cc[nH]c1/C=C1\C(=O)Nc2ccc([N+](=O)[O-])c(N3CC[C@@H](O)C3)c21 [RO0504985-000],potency estimated from few doses,"CDK17; compound concentrations: 100 nM and 1000 nM (sheet 'Samples'), CATDS: 2.9599513328136099E-2",2050 nM
Cc1occc1-c1nc(N)c(OC[C@@H](N)Cc2c[nH]c3ccccc23)cc1-c1cc2c(C)n[nH]c2cn1 [GSK1660450B],potency estimated from few doses,CSNK1E; [1],144 nM
same,potency estimated from few doses,STK3; [1],93.5 nM
same,potency estimated from few doses,TNIK; [1],696 nM
COc1cc[nH]c1/C=C1\C(=O)Nc2ccc(F)c(C#C[C@@H](O)[C@@H](N)[C@@H](C)O)c21 [RO0283120-000],potency estimated from few doses,CDK17; [1],774 nM
same,potency estimated from few doses,MAPK8,942 nM
same,potency estimated from few doses,PHKG2; [1],669 nM
same,potency estimated from few doses,STK3; [1],680 nM
NS(=O)(=O)c1ccc(NC=C2C(=O)Nc3ccc4ncsc4c32)cc1 [GW589933X],potency estimated from few doses,"CDK17; compound concentrations: 100 nM and 1000 nM (sheet 'Samples'), CATDS: 2.5834512792532401E-2",479 nM
same,potency estimated from few doses,"CSNK1E; compound concentrations: 100 nM and 1000 nM (sheet 'Samples'), CATDS: 1.7679596648165999E-2",1500 nM
same,potency estimated from few doses,"STK3; compound concentrations: 100 nM and 1000 nM (sheet 'Samples'), CATDS: 3.1819272048607197E-2",295 nM
same,potency estimated from few doses,"TNIK; compound concentrations: 100 nM and 1000 nM (sheet 'Samples'), CATDS: 5.8590994029209698E-2",89.2 nM
